Assay results taken from article PMC3795721, “Screening for Protein-DNA Interactions by Automatable DNA-Protein Interaction ELISA”.

Target: AT4G31550 (Arabidopsis thaliana, UniProt Q9SV15 228-325)
Test: DPI-ELISA; DPI-ELISA, streptavidin 384-well plate, 1-2 pmol biotinylated dsDNA per well, crude native E. coli extract, anti-His detection; buffer as in Brand et al. [46],; high values mean tight binding
Conditions: tags: C-terminal His (pET-DEST42); label: 5' biotin on forward strand; dsDNA, one strand shown

Sequence of AT4G31550 (Q9SV15 228-325): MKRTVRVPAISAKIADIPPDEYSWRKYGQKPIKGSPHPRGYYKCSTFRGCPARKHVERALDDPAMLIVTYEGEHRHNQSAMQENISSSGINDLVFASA

Sequence | binding signal [absorbance]
AAAAAAGTCTCACCTTTAGTCTTAATAAAA | 0.64 ± 0.0283
AAAAAATTCTAACTTAGCCTATGTCCAAAA | 0.695 ± 0.163
AAAAAAGGTTGGTACGTCGAGTTCTTAAAA | 0.565 ± 0.163
AAAAAAGCGCGCCCGCACTGTTAATAAAAA | 0.635 ± 0.106
AAAAAATAATTACAAGTCGGCTCCACAAAA | 0.69 ± 0.0707
AAAAAACTTCCCTCCTTGTCCTCCCCAAAA | 0.66 ± 0.113
AAAAAATTTTGTGGTGTTTCGCCACCAAAA | 0.715 ± 0.0495
AAAAAATTCCCAGCGTATCCGACCCGAAAA | 0.535 ± 0.0778
AAAAAAGTCATTATAACCCAAACTCTAAAA | 0.5 ± 0.113
AAAAAACAACTTGGAGGATTTACAGCAAAA | 0.73 ± 0.141
AAAAAAAGTAGTTACTGCGAAAGTCTAAAA | 0.675 ± 0.0778
AAAAAAGCCCCTTGCGCCTCTCTACCAAAA | 0.62 ± 0.0424
AAAAAAGGGTTTAGATGTCCTTCAAAAAAA | 0.59 ± 0.099
AAAAAAACTCAACTAGTGAACCACCAAAA | 0.625 ± 0.0636
AAAAAAACCGCGTCGCGGCCCGGGAAAA | 0.5 ± 0.113
AAAAAAAGCTTCTATAGCTCCATGGAAAA | 0.515 ± 0.106
AAAAAACGCCGGACAATCAGGCGCTCAAAA | 0.625 ± 0.177
AAAAAACTACTACCTTTGCCTAAGCGAAAA | 0.685 ± 0.0919
AAAAAACGGGATTCGAAACTTTTTGTAAAA | 0.54 ± 0.099
AAAAAAATCTCACTCCTGGTCCCCATAAAA | 0.56 ± 0.099
AAAAAAGCCTTTACCCTTGTTCCTCTAAAA | 0.69 ± 0.17
AAAAAAGTGTTTGTGCTTCTCTCTGTAAAA | 0.58 ± 0.0707

Sequence | binding signal [absorbance]
AAAAAATTCAGAGCTTCGAGGTTCCGAAAA | 0.66 ± 0.0707
AAAAAAATTACGCGGGATCGCCAAAA | 0.6 ± 0.0566
AAAAAAGGCCTTCGCTCGTGTTTACGAAAA | 0.4 ± 0.0424
AAAAAACAGGCCGATTCCGATCCCGGAAAA | 0.535 ± 0.0919
AAAAAATCCGTTCCCATTTGTCCGTCAAAA | 0.58 ± 0.0849
AAAAAACGGTCGCGATCGTTAATGATAAAA | 0.75 ± 0.17
AAAAAATCACAATACCTTCTCGTCATAAAA | 0.58 ± 0.113
AAAAAACGCAACTCCGGATGTGGGGTAAAA | 0.545 ± 0.0636
AAAAAATGTCGGCTGTTAGGATATCGAAAA | 0.625 ± 0.0495
AAAAAATTAGGACCATCCCCACTAGGAAAA | 0.69 ± 0.0707
AAAAAAGTTCGTGCTTAACCCAGTTTAAAA | 0.69 ± 0.099
AAAAAAGGCGTCTGACTGTAACTCGTAAAA | 1.43 ± 0.445
AAAAAATAGTACCGCTAATGGCTGACAAAA | 0.605 ± 0.12
AAAAAACCGGCACGATTTGGATATTCAAAA | 0.64 ± 0.113
AAAAAAGGCGGTCGTAGTTGTGGGAGAAAA | 1.14 ± 0.0849
AAAAAACCTTACTGTTGATTCTGGTTAAAA | 0.635 ± 0.134
AAAAAAAGTTGTACTTATTATACTTTAAAA | 0.53 ± 0.113
AAAAAATTCCGCGTGTATGTGTACGTAAAA | 0.72 ± 0.212
AAAAAATTCGTATCTGTACCCTATGCAAAA | 0.79 ± 0.283
AAAAAATACTGGCTGTCTCGTTCACAAAAA | 0.615 ± 0.0778
AAAAAATTGTGCCTCTGCCCTCGCCTAAAA | 0.62 ± 0.127
AAAAAATTCACTTTTACCTTTGTGTTAAAA | 0.555 ± 0.0919

Sequence | binding signal [absorbance]
AAAAAATGTGGTTACGGCCTCGATGAAAAA | 0.565 ± 0.106
AAAAAACTAGGTATCGGTAGGCGCCGAAAA | 0.6 ± 0.0849
AAAAAATTACTATTACACACTTGGGGAAAA | 0.6 ± 0.127
AAAAAACGCATCATAGCTACGCCCCAAAAA | 0.62 ± 0.0849
AAAAAAATTGTATCATACTTCAGTTGAAAA | 0.61 ± 0.0707
AAAAAATGGTTTCAATTTTCCGTCCGAAAA | 0.405 ± 0.0778
AAAAAAGGCTCCGGCCCCCAATCGCAAAAA | 0.61 ± 0.0566
AAAAAAACCCGTGCCTGCCTATTGCAAAAA | 0.395 ± 0.0495
AAAAAAACCTCTTTATTCTCGATTGTAAAA | 0.585 ± 0.0495
AAAAAACTAACCGTCGCAGGCGTGTGAAAA | 0.715 ± 0.134
AAAAAATAGACCCTGACCCACCATTGAAAA | 0.71 ± 0.113
AAAAAAAAATGCTAGCGCGTACGTAAAAAA | 0.69 ± 0.17
AAAAAATCATTTTATTTTGCCTTTCTAAAA | 0.56 ± 0.127
AAAAAACTTCTAGTTTATGCTTCCGTAAAA | 0.69 ± 0.141
AAAAAAGGGTTTGTCGGGAATTGCCGAAAA | 0.58 ± 0.0849
AAAAAACCCTAACGAATGCTTTTCGGAAAA | 0.66 ± 0.0849
AAAAAATCGTAAATGCCCATAGCCGTAAAA | 0.555 ± 0.106
AAAAAAACGCTCAAGTCTATCAGTAGAAAA | 0.74 ± 0.141
AAAAAACTACCTCTACTCTAGCCTTAAAAA | 0.515 ± 0.0495
AAAAAAGTCGTTACACGTATGCGTGCAAAA | 1.5 ± 0.0566
AAAAAACTACAACCTGCGCGGTGGTCAAAA | 0.775 ± 0.0636
AAAAAACTCGTACATCTATCGCTACGAAAA | 0.54 ± 0.0849
